Data taken from PubChem BioAssay (NCI).
Compounds without any hit were thinned out: in the full panel of roughly 83,000, 20% have a hit.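 Results are percent growth after 48 hours of single-concentration exposure. 100 means growth as in untreated cells, lower positive values show inhibition; negative values down to -100 show cell death.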 Unmarked numbers belong to inactive results. Active and inactive are the calls of the source. Rule for the calls: active = growth percent below 10; inactive = the rest.

System: HL-60(TB) leukemia
Assay: NCI-60 one-dose screen, 48 h (100 = growth as untreated, 0 = no growth, -100 = all killed)
Settings: 10 µM unless noted

Compound	growth
O=C1C(SCc2ccccc2)=C(Cl)CN1c1ccc(Cl)cc1	44%
CN1CCN(c2ccc(Nc3nc(NCCCNS(=O)(=O)c4ccc(Cl)cc4)c4sccc4n3)cc2)CC1	-43.7% (active)
Clc1ccc2[nH]cc(-c3nn4cc(-c5cccnc5)nc4s3)c2c1	86.2%
CCc1cc2c(cc1Cl)nc1c(=O)[nH]c(=O)nc-1n2CCOCC(C)(C)C	82%
Nc1ncc(-c2ccc(NS(=O)(=O)c3ccc(Cl)c(Cl)c3)cc2)[nH]1	47.7%
CC1(C)CC[C@]2(C(=O)N3CCCN(CC#N)CC3)CC[C@]3(C)C(=CC[C@@H]4[C@@]5(C)CC[C@H](O)C(C)(C)[C@@H]5CC[C@]43C)[C@H]2C1	-15.9% (active)
Cc1ccc2c(n1)C(=O)C(Cl)=C(Nc1ccc(C#N)cc1)C2=O	17.4%
COc1cc2nc(-c3ccc(C)cc3)cc(OCCCNCC3CCCO3)c2cc1OC (stereo not given)	48.6%
O=C(Nc1cccc(C(F)(F)F)c1)c1cc(-c2ccc(F)cc2F)ccc1O	-40.7% (active)
Cn1cc(-c2nc(N)nnc2-c2c[nH]c3ccc(Br)cc23)c2cc(Br)ccc21	3.35% (active)
N#Cc1nc(-c2ccccc2)oc1N1CCC(CO)C1 (stereo not given)	107%
O=C(Nc1cccc(Cl)c1)Nc1nc2cc([N+](=O)[O-])ccc2o1	52.7%
N#Cc1c(NC(=O)c2ccc(F)c(Cl)c2)sc2c1CCC(=O)C2	-14.5% (active)
C#CCC#CCN1CCC[C@H]1C(=O)NCC(=O)OC	105%
O=C(Nc1cccc(Cl)c1)Nc1nc2ccc(-c3cccc4ccccc34)cc2s1	66.9%
CC[C@H](CC[C@@H](C)[C@H]1CC[C@H]2[C@@H]3CC(=O)C4=CC(=O)/C(=C/c5ccc([N+](=O)[O-])cc5)C[C@]4(C)[C@H]3CC[C@]12C)C(C)C	83.5%
COc1ccc(NC2=C(Cl)C(=O)C(C)=C(C)C2=O)cc1	37.4%
Cc1cc2ncc(-c3cc4ccccc4c(N4CCN(C)CC4)n3)nc2cc1C	-31.9% (active)
N#C/C(=C\c1ccc(-c2ccc(Cl)c(Cl)c2)o1)C(=O)Nc1ncc(Cc2ccc(Cl)cc2)s1	51.5%
CC1(C)CC[C@]23CC[C@]4(C)[C@H](CC[C@@H]5[C@@]6(C)CC[C@H](NCO)C(C)(C)[C@@H]6CC[C@]54C)[C@H]2[C@H]1OC3	4.17% (active)

Compound	growth
Brc1cccc(-c2cc(-c3ccc4c(c3)OC=CO4)[nH]n2)c1	14.7%
CCCCCc1ccc(S(=O)(=O)Nc2cccc(-c3csc(NC(=O)CCCCCN4CCN(C)CC4)n3)c2)cc1	-41.5% (active)
COc1ccccc1C(=O)Nc1cccc2c1C(=O)C(=O)C=C2	9.19% (active)
CC(Nc1c(C#N)cnc2ccc(-c3cncc(O)c3)cc12)c1ccccc1 (stereo not given)	3.91% (active)
COc1cccc(NC2=CC(=O)C(C)=C(C)C2=O)c1	3.49% (active)
Clc1ccc(-c2csc(Nc3cccc(Nc4csc(-c5ccc(Cl)cc5)n4)c3)n2)cc1	96.1%
c1ccc2c(NCCCn3ccnc3)c3oc4ccccc4c3nc2c1	-1.2% (active)
Cc1c(C(=O)/C=C/c2ccc(Cl)cc2)nnn1-c1ccc2oc(=O)ccc2c1	92.9%
COc1ccc(C(=O)c2c(N)c(C#N)cn2-c2cccc(OC)c2)cc1	3.83% (active)
CCOC(=O)c1c(N)c(C#N)cn1-c1cc(OC)c(OC)c(OC)c1	96.1%
CC(=O)c1ccc(NC(=O)COc2ccc(C3SCC(=O)N3c3ccc(Br)cc3)cc2)cc1 (stereo not given)	96.7%
O=C(CSc1nnc(-c2cccs2)n1-c1ccccc1)Nc1ccccc1	76%
Cc1[nH]nc2ncc(C#Cc3cncc(C(=O)Nc4ccc(CN5CCN(C)CC5)c(C(F)(F)F)c4)c3)cc12	13.6%
Nc1nc(N)c2c(n1)NC(c1ccccc1)CC(c1ccc(Nc3nc(NCCO)nc(Nc4ccc(Cl)cc4)n3)cc1)=N2 (stereo not given)	2.55% (active)
NC(=O)C(=Cc1ccc(Cl)cc1)C(N)=O	26.6%
Brc1ccccc1/C=N/Nc1nc(N/N=C/c2ccccc2Br)nc(N2CCOCC2)n1	80.5%
CNC(=O)c1cc(Oc2ccc3nc(NC(=O)c4ccc(CN5CCN(C)CC5)c(C(F)(F)F)c4)sc3c2)ccn1	11.3%
Cn1cc(-c2nc(N)nnc2-c2c[nH]c3ccccc23)c2cc(Br)ccc21	-0.377% (active)
CC[C@]12CC(C(=O)OC)=C3Nc4ccccc4[C@@]34CCN(C14)[C@@H]1c3cc4c(cc3O[C@@H]1[C@H]2O)NC1=C(C(=O)OC)C[C@@]2(CC)C3N(CC[C@@]143)C[C@H]1O[C@H]12 (stereo not given in full)	-1.14% (active)
COc1ccc2c(c1)c(CC(=O)[Se]CCC#N)c(C)n2C(=O)c1ccc(Cl)cc1	-43.8% (active)
